Laboratory results from the supplement of paper PMC10849652.
About 7,900 targets were measured; listed, in parts, are those with a hit and a random draw of the rest. About 0.6% of all pairs of compound and target were hits.

Experiments:
Test in all cases: log2 fold change, soluble protein after heating vs DMSO (PISA); higher = thermal stabilisation; K562 cells, 10 uM, 30 min; active = over 0.2 and 3.5 SD of the protein, either way, in both replicates (recomputed)
[1] = compound: CC[C@@H]1C(=O)N(C)c2cnc(Nc3ccc(C(=O)NC4CCN(C)CC4)cc3OC)nc2N1C1CCCC1
Procedure, shortened: (§1)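 Thermal stability values are relative to control samples and come from duplicates. They are expressed as log2 fold changes. For measurement, K562 cells (2×10^6 cells/mL) received 10 μM compound for 30 min, and aliquots were heated for 3 min over 48°C-58°C, pooled, and extracted at 4°C in PBS with 0.5% NP-40. Soluble protein, the supernatant after 21,000xg for 90 min, was quantified by TMTpro 16plex LC-MS/MS with equalised channel sums.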

volasertib = compound: CC[C@@H]1C(=O)N(C)c2cnc(Nc3ccc(C(=O)N[C@H]4CC[C@H](N5CCN(CC6CC6)CC5)CC4)cc3OC)nc2N1C(C)C [volasertib]
Procedure, shortened: as §1

[2] = compound: CC[C@H](C)N1C=C(C2=C(C=C(C=C21)C3=CN=C(C=C3)N4CCNCC4)C(=O)NCC5=C(C=C(NC5=O)C)C)C
Procedure, shortened: as §1

epoxomicin = compound: CC[C@H](C)[C@@H](C(=O)N[C@@H]([C@@H](C)O)C(=O)N[C@@H](CC(C)C)C(=O)[C@]1(CO1)C)NC(=O)[C@H]([C@@H](C)CC)N(C)C(=O)C [epoxomicin]
Procedure, shortened: as §1

[3] = compound: CCn1c(C(=O)N(C2CC2)C2CC2)cc2c3c(ncn3C)c(Nc3cc(C)n(C)n3)nc21
Procedure, shortened: as §1

[4] = compound: CCn1cc(-c2ccnc3[nH]c(-c4cccc(CN(C)C)c4)cc23)c(-c2ccc(NC(=O)N(C)C)cc2)n1
Procedure, shortened: as §1

[5] = compound: CN(C)CC(=O)Nc1ccc2[nH]c(=O)c3ccccc3c2c1
Procedure, shortened: as §1

rosiglitazone = compound: CN(CCOC1=CC=C(C=C1)C[C@H]2C(=O)NC(=O)S2)C3=CC=CC=N3 (racemic) [rosiglitazone]
Procedure, shortened: as §1

[6] = compound: CN1C2=C(C3=C1C(=O)N(N=C3)CC4=CC(=CC=C4)N)SC(=C2)S(=O)C
Procedure, shortened: as §1

[7] = compound: CN1CCC(CNc2ccc3ncc(-c4cccc(OC(F)(F)F)c4)n3n2)CC1
Procedure, shortened: as §1

Measured: log2 fold change

KCTD10 (UniProt Q9H3F6)
UniProt Q9H3F6, sequence (Q9H3F6 whole entry, looked up): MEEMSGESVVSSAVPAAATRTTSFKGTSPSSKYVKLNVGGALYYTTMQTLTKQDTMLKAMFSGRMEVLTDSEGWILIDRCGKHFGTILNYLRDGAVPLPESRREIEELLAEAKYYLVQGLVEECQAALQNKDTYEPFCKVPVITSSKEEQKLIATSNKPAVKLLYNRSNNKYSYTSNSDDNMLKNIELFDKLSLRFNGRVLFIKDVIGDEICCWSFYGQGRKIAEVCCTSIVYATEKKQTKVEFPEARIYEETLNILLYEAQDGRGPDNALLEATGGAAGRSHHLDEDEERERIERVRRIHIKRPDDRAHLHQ
inactive: [1] 0.046 | volasertib 0.022 | [2] 0.055 | epoxomicin -0.019 | [3] 0 | [4] -0.01 | [5] 0.023 | rosiglitazone 0.04 | [6] 0.003
active: [7] 0.257

LIMA1 isoform 4 (UniProt Q9UHB6)
UniProt Q9UHB6, sequence (Q9UHB6 whole entry, looked up): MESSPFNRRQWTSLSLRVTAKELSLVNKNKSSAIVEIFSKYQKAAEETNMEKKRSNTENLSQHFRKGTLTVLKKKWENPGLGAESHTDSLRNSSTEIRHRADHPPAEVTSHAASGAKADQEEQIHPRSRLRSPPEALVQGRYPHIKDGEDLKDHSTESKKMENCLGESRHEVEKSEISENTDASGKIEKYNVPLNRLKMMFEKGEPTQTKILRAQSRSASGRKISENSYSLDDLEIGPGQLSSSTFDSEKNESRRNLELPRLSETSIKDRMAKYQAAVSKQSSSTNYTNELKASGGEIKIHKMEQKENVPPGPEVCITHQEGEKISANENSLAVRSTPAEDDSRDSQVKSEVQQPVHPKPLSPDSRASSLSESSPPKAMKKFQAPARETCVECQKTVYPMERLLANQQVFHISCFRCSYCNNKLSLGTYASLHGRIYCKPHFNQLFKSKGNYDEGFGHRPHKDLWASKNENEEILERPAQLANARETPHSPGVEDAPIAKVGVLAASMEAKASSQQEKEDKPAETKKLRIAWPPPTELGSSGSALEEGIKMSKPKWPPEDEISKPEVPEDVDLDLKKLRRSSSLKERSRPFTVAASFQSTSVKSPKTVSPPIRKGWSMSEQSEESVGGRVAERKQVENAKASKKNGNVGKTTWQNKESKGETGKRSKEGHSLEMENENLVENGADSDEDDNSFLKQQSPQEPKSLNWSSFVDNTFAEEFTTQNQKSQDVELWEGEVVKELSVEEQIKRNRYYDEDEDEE
inactive: [1] -0.006 | volasertib -0.115 | [2] -0.021 | epoxomicin 0.003 | [3] -0.015 | [4] 0 | [5] -0.053 | rosiglitazone -0.01 | [6] -0.006 | [7] 0.086

KTN1 (UniProt Q86UP2)
inactive: [1] 0.039 | volasertib -0.242 | [2] 0.028 | epoxomicin 0.037 | [3] 0.091 | [4] 0.084 | [5] 0.006 | rosiglitazone -0.009 | [6] 0.127 | [7] -0.006

LEMD3 (UniProt Q9Y2U8)
UniProt Q9Y2U8, sequence (Q9Y2U8 whole entry, looked up): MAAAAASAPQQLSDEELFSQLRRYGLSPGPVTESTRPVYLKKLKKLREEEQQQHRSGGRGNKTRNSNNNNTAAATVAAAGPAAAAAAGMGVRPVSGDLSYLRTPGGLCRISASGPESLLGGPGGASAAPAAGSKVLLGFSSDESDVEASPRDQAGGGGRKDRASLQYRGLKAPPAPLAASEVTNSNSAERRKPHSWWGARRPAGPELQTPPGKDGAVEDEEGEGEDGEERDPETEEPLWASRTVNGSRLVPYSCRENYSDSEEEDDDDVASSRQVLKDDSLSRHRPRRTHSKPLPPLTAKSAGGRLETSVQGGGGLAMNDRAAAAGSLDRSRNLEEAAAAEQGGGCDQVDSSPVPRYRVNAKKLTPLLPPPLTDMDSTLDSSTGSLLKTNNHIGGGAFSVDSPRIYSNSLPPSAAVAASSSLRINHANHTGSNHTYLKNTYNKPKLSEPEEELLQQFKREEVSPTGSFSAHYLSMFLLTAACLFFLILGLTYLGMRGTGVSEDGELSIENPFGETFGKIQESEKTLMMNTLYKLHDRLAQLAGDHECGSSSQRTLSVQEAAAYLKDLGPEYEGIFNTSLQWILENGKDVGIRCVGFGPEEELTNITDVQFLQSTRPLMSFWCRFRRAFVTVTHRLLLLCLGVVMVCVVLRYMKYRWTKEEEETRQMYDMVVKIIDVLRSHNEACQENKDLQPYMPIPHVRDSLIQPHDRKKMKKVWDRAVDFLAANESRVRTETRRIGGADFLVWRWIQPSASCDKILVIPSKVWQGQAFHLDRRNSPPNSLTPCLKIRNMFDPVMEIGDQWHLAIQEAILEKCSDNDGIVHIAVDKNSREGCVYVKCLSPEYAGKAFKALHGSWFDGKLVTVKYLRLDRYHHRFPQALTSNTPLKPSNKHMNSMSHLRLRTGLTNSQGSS
inactive: [1] -0.096 | [2] -0.063 | epoxomicin 0.095 | [3] -0.076 | [4] 0.003 | [5] 0.123 | rosiglitazone -0.03 | [6] -0.016 | [7] -0.081
active: volasertib -0.324

MAPK9 (UniProt P45984)
inactive: [1] -0.055 | volasertib -0.087 | [2] 0.006 | epoxomicin -0.005 | [3] -0.004 | [4] 0.03 | [5] 0 | rosiglitazone 0.04 | [6] -0.038 | [7] -0.071

MARCKSL1 (UniProt P49006)
inactive: [1] -0.055 | volasertib 0.038 | [2] 0.021 | epoxomicin -0.055 | [3] 0.02 | [4] -0.015 | [5] -0.044 | rosiglitazone 0.012 | [6] -0.08 | [7] 0.147

KIF2C (UniProt Q99661)
active: volasertib -0.357
inactive: [1] -0.037 | [2] 0.084 | epoxomicin 0.019 | [3] -0.042 | [4] -0.063 | [5] 0.09 | rosiglitazone 0.057 | [6] 0.003 | [7] -0.06

KDM5D isoform 3 (UniProt Q9BY66)
inactive: [1] -0.305 | volasertib -0.404 | [2] 0.032 | epoxomicin 0.163 | [3] -0.01 | [4] 0.034 | [5] 0.223 | rosiglitazone 0.108 | [6] -0.14 | [7] -0.059

KPNA1 (UniProt P52294)
UniProt P52294, sequence (P52294 whole entry, looked up): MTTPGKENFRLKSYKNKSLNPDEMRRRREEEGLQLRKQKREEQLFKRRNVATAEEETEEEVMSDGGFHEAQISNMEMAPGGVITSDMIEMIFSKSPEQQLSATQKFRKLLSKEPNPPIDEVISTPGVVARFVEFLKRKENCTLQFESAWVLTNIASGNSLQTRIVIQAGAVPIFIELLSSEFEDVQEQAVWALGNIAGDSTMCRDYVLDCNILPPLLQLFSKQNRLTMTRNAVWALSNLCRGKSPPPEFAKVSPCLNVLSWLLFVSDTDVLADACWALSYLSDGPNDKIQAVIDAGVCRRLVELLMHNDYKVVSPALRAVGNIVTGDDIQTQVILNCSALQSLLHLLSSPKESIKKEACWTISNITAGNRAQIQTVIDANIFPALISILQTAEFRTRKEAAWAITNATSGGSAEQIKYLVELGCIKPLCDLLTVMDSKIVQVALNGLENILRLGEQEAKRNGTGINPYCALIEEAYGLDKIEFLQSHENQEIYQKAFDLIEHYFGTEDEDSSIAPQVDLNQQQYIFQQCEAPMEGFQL
inactive: [1] -0.039 | [2] 0.115 | epoxomicin -0.051 | [3] 0.022 | [4] 0.004 | [5] 0.055 | rosiglitazone 0.055 | [6] 0.104 | [7] -0.082
active: volasertib -0.312

LIMD1 (UniProt Q9UGP4)
UniProt Q9UGP4, sequence (Q9UGP4 whole entry, looked up): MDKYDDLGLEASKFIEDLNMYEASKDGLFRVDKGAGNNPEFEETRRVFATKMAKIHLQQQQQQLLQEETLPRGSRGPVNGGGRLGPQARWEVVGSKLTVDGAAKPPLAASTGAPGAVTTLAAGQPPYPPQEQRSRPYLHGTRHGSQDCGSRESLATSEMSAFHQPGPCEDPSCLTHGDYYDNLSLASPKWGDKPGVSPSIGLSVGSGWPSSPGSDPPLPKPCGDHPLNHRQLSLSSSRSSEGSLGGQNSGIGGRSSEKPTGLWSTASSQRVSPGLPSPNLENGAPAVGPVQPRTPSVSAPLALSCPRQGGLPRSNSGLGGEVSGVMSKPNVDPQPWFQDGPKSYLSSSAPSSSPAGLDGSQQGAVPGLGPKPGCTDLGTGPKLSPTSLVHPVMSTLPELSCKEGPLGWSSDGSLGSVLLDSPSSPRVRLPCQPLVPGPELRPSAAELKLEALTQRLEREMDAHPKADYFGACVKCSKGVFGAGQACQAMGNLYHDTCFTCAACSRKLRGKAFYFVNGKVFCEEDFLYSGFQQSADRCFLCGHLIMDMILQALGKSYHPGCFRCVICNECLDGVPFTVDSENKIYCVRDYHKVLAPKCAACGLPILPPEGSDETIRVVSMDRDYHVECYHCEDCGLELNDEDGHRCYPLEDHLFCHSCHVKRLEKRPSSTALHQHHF
inactive: [1] -0.055 | [2] 0.042 | epoxomicin -0.018 | [3] 0.026 | [4] 0.002 | [5] 0.015 | rosiglitazone 0.064 | [6] -0.028 | [7] -0.043
active: volasertib -0.245

LPIN3 isoform 2 (UniProt Q9BQK8)
inactive: [1] 0.016 | volasertib -0.015 | [2] 0.04 | epoxomicin 0.073 | [3] -0.048 | [4] -0.078 | [5] -0.054 | rosiglitazone 0.135 | [6] 0.002
active: [7] -0.27

KCTD2 (UniProt Q14681)
UniProt Q14681, sequence (Q14681 whole entry, looked up): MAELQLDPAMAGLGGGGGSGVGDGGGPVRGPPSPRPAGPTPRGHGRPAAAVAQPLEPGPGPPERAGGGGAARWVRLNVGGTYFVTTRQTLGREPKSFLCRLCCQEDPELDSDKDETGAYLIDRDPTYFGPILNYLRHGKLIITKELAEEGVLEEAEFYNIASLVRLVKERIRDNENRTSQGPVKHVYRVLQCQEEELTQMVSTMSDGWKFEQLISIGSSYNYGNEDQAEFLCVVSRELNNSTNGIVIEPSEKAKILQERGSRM
inactive: [1] 0.003 | volasertib 0.029 | [2] -0.033 | epoxomicin -0.052 | [3] 0.007 | [4] -0.024 | [5] -0.068 | rosiglitazone -0.024 | [6] 0.049 | [7] -0.623

IK (UniProt Q13123)
UniProt Q13123, sequence (Q13123 whole entry, looked up): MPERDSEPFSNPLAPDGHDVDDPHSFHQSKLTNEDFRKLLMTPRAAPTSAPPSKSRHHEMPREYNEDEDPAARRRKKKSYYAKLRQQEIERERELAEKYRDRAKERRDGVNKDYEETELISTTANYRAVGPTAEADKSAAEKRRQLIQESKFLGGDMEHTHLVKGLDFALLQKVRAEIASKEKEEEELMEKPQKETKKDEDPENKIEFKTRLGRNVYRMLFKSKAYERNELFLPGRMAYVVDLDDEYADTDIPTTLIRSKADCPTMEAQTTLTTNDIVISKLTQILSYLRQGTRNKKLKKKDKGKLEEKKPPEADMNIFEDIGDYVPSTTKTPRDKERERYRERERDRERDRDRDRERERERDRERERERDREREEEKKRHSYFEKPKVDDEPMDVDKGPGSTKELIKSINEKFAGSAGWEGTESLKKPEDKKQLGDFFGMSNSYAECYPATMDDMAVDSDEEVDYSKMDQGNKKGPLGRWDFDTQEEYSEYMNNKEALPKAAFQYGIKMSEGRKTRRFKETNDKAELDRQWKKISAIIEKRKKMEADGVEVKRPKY
inactive: [1] -0.136 | [2] 0.02 | epoxomicin 0.125 | [3] -0.053 | [4] 0.069 | [5] -0.034 | rosiglitazone 0.02 | [6] 0.145 | [7] -0.035
active: volasertib -0.366

KSR1 (UniProt Q8IVT5)
UniProt Q8IVT5, sequence (Q8IVT5 whole entry, looked up): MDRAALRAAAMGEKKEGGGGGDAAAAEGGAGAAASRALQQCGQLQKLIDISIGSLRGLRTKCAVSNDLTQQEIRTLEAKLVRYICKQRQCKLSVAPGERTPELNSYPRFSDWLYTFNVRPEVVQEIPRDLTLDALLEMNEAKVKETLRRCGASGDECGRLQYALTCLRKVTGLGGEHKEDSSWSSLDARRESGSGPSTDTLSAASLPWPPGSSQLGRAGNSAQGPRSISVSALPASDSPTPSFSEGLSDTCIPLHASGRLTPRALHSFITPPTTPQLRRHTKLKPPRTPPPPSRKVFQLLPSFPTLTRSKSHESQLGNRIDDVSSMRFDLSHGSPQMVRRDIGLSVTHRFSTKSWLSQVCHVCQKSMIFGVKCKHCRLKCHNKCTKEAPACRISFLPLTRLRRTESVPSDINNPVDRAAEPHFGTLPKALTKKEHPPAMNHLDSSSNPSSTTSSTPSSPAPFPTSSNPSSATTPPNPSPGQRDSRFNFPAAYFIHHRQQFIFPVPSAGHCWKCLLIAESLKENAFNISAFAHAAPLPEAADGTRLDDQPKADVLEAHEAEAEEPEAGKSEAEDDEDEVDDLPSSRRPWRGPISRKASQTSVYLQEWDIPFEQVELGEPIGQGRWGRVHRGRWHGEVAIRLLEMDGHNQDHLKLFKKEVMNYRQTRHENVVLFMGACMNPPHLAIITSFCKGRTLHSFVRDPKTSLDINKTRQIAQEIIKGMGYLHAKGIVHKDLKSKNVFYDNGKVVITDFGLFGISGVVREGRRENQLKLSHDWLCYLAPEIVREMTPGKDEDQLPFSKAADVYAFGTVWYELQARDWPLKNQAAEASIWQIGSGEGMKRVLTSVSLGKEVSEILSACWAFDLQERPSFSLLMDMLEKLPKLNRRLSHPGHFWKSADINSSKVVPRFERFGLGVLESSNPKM
inactive: [1] -0.11 | volasertib -0.182 | [2] 0.179 | epoxomicin 0.047 | [3] 0.002 | [4] 0.178 | [5] 0.009 | rosiglitazone 0.058 | [6] -0.05
active: [7] -0.878
